Data reported in PubChem BioAssay AID652067 (The Scripps Research Institute Molecular Screening Center, 2013).
Out of some 370,000 compounds screened, about 5,400 (1.5%) were called active.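 The calls were made as follows: active = activation above the mean of all tested compounds plus 3 SD (cut at about 5.5% in these data); inactive = the rest.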 The entries come from a sample that favours actives as a whole.

System: DAF-12 nuclear receptor (Haemonchus contortus)
Test: hcDAF-12 driven luciferase reporter activation – cell-based, luminescence, HEK293, lit1-tk-luc reporter, primary screen (AID 652067);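 also: 100% = response to 3 µM Δ7-dafachronic acid high control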
Conditions: HEK293 hcDAF-12 lit1-tk-luc reporter, at 6.8 µM, hits give high values, 0% DMSO, 100% Δ7-dafachronic acid

SMILES | activation
COc1ccc(Cn2cc(CN3[C@@H](CC(C)C)COc4cc(Br)ccc4S3(=O)=O)nn2)cc1 | -0.96% (inactive)
O=C(O)Cn1c(Cc2ccccc2)nc2ccccc21 | 0.35% (inactive)
Cc1cc(CN(C)C(=O)c2cc(COc3ccc(C)c(C)c3)on2)n[nH]1 | -1.73% (inactive)
Cc1ccnc(NC(=O)CCNS(=O)(=O)c2ccc(C)c(C)c2)c1 | 9.81% (active)
CC(=O)O[C@@]1(C(C)=O)CCC2[C@H]3C=C(C)C4=CC(=O)CC[C@@]4(C)C3CC[C@]21C (stereo partly drawn) | -1.02% (inactive)
O=C(CC1SCCNC1=O)Nc1ccc(Cl)cc1 (stereo not drawn) | 1.04% (inactive)
COc1ccccc1N1CCC(N2CCN(CC(C)(C)C)C(CCO)C2)CC1 (stereo not drawn) | -0.72% (inactive)
O=C(Nc1ccc2ccccc2c1)Nc1ccc2snnc2c1 | -0.5% (inactive)
Cc1ccccc1NC(=O)N1CCCC1C(=O)NCc1ccccc1 (stereo not drawn) | 0.56% (inactive)
COc1ccc2oc(N)c(C=O)c(=O)c2c1 | -0.56% (inactive)
COc1ccc(C2=NOC(COC(=O)c3ccc4ccccc4n3)C2)cc1 (stereo not drawn) | 7.15% (active)
COc1ccc(C(=O)CC(=O)c2ccc(C)cc2)c(O)c1 | -0.09% (inactive)
Cc1ccc(NC(=O)c2cc([N+](=O)[O-])ccc2Cl)c(O)c1 | 6.38% (active)
Cc1ccccc1C(=O)Nc1ccccc1Sc1ccccc1 | -0.9% (inactive)
CN1C[C@]2(C=C3CCCCC3n3c(=O)n(-c4ccccc4)c(=O)n32)N=C1NC(=O)c1ccccc1 (stereo partly drawn) | -1.23% (inactive)
Cc1ccc(S(=O)(=O)C(C#N)c2nc3ccccc3nc2N2CCCC2)cc1C (stereo not drawn) | -0.94% (inactive)
CCCn1cc(SCC(N)=O)c2ccccc21 | 2.17% (inactive)
COc1ccc(CSc2nnc(-c3cccc(C)c3)n2C)cc1 | -3.02% (inactive)
O=C(NCCCN1CCOCC1)c1cc(-c2ccccc2F)no1 | -0.99% (inactive)
NS(=O)(=O)c1ccc2nc(NC(=O)CS(=O)(=O)c3ccc(F)cc3)sc2c1 | 9.74% (active)
CC(C)(C)n1nc(C2CC2)c(Br)c1NC(=O)c1ccccc1F | -0.41% (inactive)
O=C(CN1C(=O)c2ccccc2S1(=O)=O)N1CCc2ccccc21 | -5.07% (inactive)

SMILES | activation
Cc1cc(C(=O)NN=C/C=C/c2ccco2)n[nH]1 | -0.38% (inactive)
C=CC1=CCN(S(=O)(=O)C(C)(C)C)[C@@H]1CCO | -0.05% (inactive)
Cc1nc2cc(NCc3cccs3)ccc2n1C | 1.2% (inactive)
O=C(Nc1ccccc1)N(Cc1cccnc1)Cc1ccco1 | -0.9% (inactive)
CN(CCOc1ccccc1)C(=O)c1cc(COc2c(F)cccc2F)on1 | -1.26% (inactive)
CCCOC(=O)Cc1c(O)c2ccccc2[nH]c1=O | 0.81% (inactive)
N#Cc1cccc(C(=O)NCC2CCN(C(=O)C(=O)c3cc4ccccc4o3)CC2)c1 | -1.58% (inactive)
Cn1c(NCc2cccnc2)nc2cc(-c3ccc(F)cc3)sc2c1=O | -0.57% (inactive)
CCOc1cccc(/C=C/c2ccc3ccccc3n2)c1OC(C)=O | 6.5% (active)
Cc1ccc(S(=O)(=O)N(C)C)cc1NC(=O)C(C)OC(=O)c1ccc2ccccc2n1 (stereo not drawn) | 0.62% (inactive)
CCOCc1nnc(NC(=O)CCC2CCCCC2)s1 | -1.11% (inactive)
CCOC(=O)[C@]12CCCC3=C1N(CCC3)C(=O)[C@@H](CC(=O)N1CCSCC1)C2 | -2.29% (inactive)
O=C(CNC(=O)c1ccccc1)OC(C(=O)Nc1cc([N+](=O)[O-])ccc1F)c1ccccc1 (stereo not drawn) | -1.31% (inactive)
COc1ccc(-n2c(COc3ccccc3)nnc2SCC(=O)Nc2ccc3c(c2)OCO3)cc1 | -3.31% (inactive)
CCCCCCCCNS(=O)(=O)/C=C/c1cc(C)ccc1CNC(=O)OC(C)(C)C | -0.7% (inactive)
CCCS(=O)(=O)Nc1c(C(=O)O)[nH]c2ccccc12 | 3.5% (inactive)
COC(=O)Nc1nc2ccc(C(=O)C3CC3)cc2[nH]1 | 0.63% (inactive)
N/C(Cc1ccc([N+](=O)[O-])cc1)=N\OC(=O)COc1ccc2ccccc2c1 | -2.58% (inactive)
O=C(CSc1nc2c(c(=O)[nH]1)CCCC2)N1CCCCC1 | 0.61% (inactive)
COc1ccc(-c2onc(C)c2-c2ccc3c(c2)OCCO3)c(O)c1 | -2.41% (inactive)
Nn1c(SCC(=O)Nc2cccc3ccccc23)nnc1-c1cc(-c2ccc(F)cc2)n[nH]1 | -1.52% (inactive)
Cc1ccc(-n2c(SCC(=O)Nc3cccc4ccccc34)nnc2-c2ccco2)cc1 | -2.24% (inactive)

SMILES | activation
Cc1cc(OC(=O)NCCc2ccc(F)cc2)ccc1F | -1.94% (inactive)
O=c1cc(-c2ccccc2)[nH]c2cc(F)ccc12 | -0.52% (inactive)
C=CCN1C(=O)N(Cc2ccccc2)c2ccccc2S1(=O)=O | 2.1% (inactive)
Cc1ccccc1Nc1nc(N)nc(CSc2ccccc2)n1 | 6.93% (active)
CC(=O)Nc1ccc(-c2nc3ccccc3o2)cc1 | 6.08% (active)
COc1ccccc1C(=O)NCc1nnc(SC(C)C(=O)Nc2nccs2)n1C (stereo not drawn) | 6.99% (active)
CCCCNc1cccc2c1S(=O)(=O)N[C@@H](C)CO2 | 2.03% (inactive)
CSc1ccc(C=Nn2c(-c3ccc(F)cc3)n[nH]c2=S)cc1 | -0.55% (inactive)
COCc1[nH]nc2c1C(c1ccccc1)N(c1ccccc1)C2=O (stereo not drawn) | -0.15% (inactive)
Cc1ccc(-n2c(SCC(=O)Nc3ccc(S(=O)(=O)Nc4nccs4)cc3)nnc2-c2ccccn2)cc1 | -0.18% (inactive)
CCOc1ccc(-n2c(SCC(=O)Nc3cc(C)c(NC(=O)c4ccccc4)cc3OC)nnc2-c2cccc(Cl)c2)cc1 | -2.73% (inactive)
Cc1ccccc1Nc1nc(N)nc(CSc2nnc3ccccn23)n1 | 0.54% (inactive)
Cn1c(=O)cc(SCC(=O)N2CCN(C(=O)c3ccco3)CC2)c2ccccc21 | -0.81% (inactive)
COc1ccc(C(=O)NCC[N+](C)(C)C)cc1 | -0.19% (inactive)
COC(=O)C1=C(C)N(Cc2cccc(C(F)(F)F)c2)C(=NCc2cccc(C(F)(F)F)c2)NC1c1ccccc1C(F)(F)F (stereo not drawn) | -2.22% (inactive)
Cc1ccc(-c2nc3ccccc3[nH]2)cc1N | 10.9% (active)
Cc1ccc(N/C=C/C(=O)c2ccccc2)cc1C | 15% (active)
COc1cccc(-c2cc3nc(NCCOc4ccccc4Cl)n(C)c(=O)c3s2)c1 | -0.41% (inactive)
COc1ccc(OC)c(NC(=O)Cn2c(=O)oc3ccccc32)c1 | -1.37% (inactive)
CN(C)c1ccnc(Nc2ccc(F)cc2)c1C#N | 1% (inactive)
COC(=O)C(C(=O)OC)c1ccccc1NS(=O)(=O)c1cccc2ccccc12 | -1.63% (inactive)
Cc1nc(N)sc1-c1ccccc1 | 1.84% (inactive)

SMILES | activation
CCOC(=O)c1ccccc1NC(=O)c1c(N)n(C)c(=O)[nH]c1=O | -0.79% (inactive)
O=C(c1cc(-c2ccc(O)cc2)on1)N1CCOCC1 | 6.07% (active)
CCCCCCCCN1C(=O)[C@@H](CC(=O)NCc2ccccc2)C[C@@]2(C(=O)OC)C1=C[C@H](C(C)(C)C)O[C@@H]2C | 1.65% (inactive)
CC1CCN(C(=O)c2ncn3c2C(=O)N[C@@H](C)C3)CC1 | -0.73% (inactive)
COc1ccccc1CCNC(=O)C1CCN(c2nc(C)cc(C)n2)CC1 | -0.5% (inactive)
COc1ccccc1Cc1c(-c2ccc(Cl)cc2)nc2c3ccccc3ccn12 | 2.15% (inactive)
COC(=O)c1cccc(Cn2ccc3ccc(-c4ccc5ccn(C(=O)C6CCCCC6)c5c4)cc32)c1 | 2.46% (inactive)
C=CCN1C(=O)[C@@H](CC(=O)NCCCOCCCC)[C@]2(C(=O)OCC)CCCCC/C=C/12 | -0.92% (inactive)
COc1ccc(C(=O)NCCSc2ccccc2C)cc1 | 5.88% (active)
NC(=O)c1c(NC(=O)c2ccccc2)sc2c1CCCC2 | 7.46% (active)
Cc1c(Br)c([N+](=O)[O-])nn1CC(=O)N1CCN(Cc2ccccc2)CC1 | -0.25% (inactive)
CC(=O)Nc1ccc(OC[C@@H](O)CN2CCC(C(O)(c3ccccc3)c3ccccc3)CC2)cc1 | -1.17% (inactive)
CC(Oc1ccccc1)C(=O)NN1Cc2ccccc2C1=N (stereo not drawn) | -1.32% (inactive)
C[C@H]1CCC/C=C/C(=O)c2c(O)cc(O)cc2CC(=O)O1 | -4.76% (inactive)
O=c1[nH]c(CCl)nc2cc(-c3ccc(Cl)cc3)sc12 | 7.46% (active)
c1ccc(C2CNCc3c2ccc2ccccc32)cc1 (stereo not drawn) | 6.29% (active)
COc1cc(C(O)c2nc3ccccc3n2C)cc(OC)c1OC (stereo not drawn) | -1.25% (inactive)
CC1CC(C)CN(CCCNC(=O)Cn2ncc3c([nH]c4ccccc43)c2=O)C1 (stereo not drawn) | 6.07% (active)
CC(=O)N1C[C@@H](CO)[C@@H](N(C)C(=O)C(C)(C)C)C[C@H]1c1ccccc1Br | -0.9% (inactive)
COc1ccccc1C1=Nc2cccc3cccc(c23)N1 | -1.59% (inactive)
COc1ccc(-c2csc(Cc3nc(O)cs3)n2)cc1 | 10.9% (active)
COc1ccc(CSc2nnc(SCC(=O)Nc3ccccc3C(F)(F)F)s2)cc1 | -0.61% (inactive)
